Common to all, as to assay: DAPPL (digital affinity profiling via proximity ligation, sequencing); 10 mM Tris-HCl pH 7.5, 50 mM NaCl, 1 mM DTT, 4% glycerol, room temperature, 30 min; GST-TFs on glutathione beads, 16-mer random dsDNA library, 0.1% formaldehyde crosslink after washing; high values mean tight binding
The target of one assay is T1, FLI1 (Homo sapiens, UniProt Q01543 1-452).
T1 sequence: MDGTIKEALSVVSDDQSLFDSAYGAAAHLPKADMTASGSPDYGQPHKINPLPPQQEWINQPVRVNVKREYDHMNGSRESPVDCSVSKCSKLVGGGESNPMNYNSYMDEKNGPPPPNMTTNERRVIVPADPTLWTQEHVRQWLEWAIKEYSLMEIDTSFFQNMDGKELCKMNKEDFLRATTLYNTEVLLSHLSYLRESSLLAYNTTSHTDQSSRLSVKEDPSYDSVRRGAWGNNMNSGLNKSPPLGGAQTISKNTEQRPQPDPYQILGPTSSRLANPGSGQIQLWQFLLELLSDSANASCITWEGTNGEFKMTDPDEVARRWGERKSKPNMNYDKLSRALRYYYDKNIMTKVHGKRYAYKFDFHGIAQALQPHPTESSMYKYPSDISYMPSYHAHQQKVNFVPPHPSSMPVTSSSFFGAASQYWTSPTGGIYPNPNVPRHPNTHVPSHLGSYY
The conditions noted are these: protein: recombinant; tags: N-terminal GST; dsDNA, one strand shown. The procedure, abridged:
(§1)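 Beads coated with glutathione captured GST-fused human transcription factors that had been expressed in yeast, and the factors were then given DNA barcodes and pooled with a tag-only sample. The pools were incubated with 200 nmole of a random double-stranded 16-mer DNA library in Tris/NaCl/DTT/glycerol buffer for 30 min at room temperature, washed, crosslinked with 0.1% formaldehyde and proximity-ligated with BsaI/T4 ligase at 37 °C for 1 h. PCR amplification and Illumina NextSeq500 sequencing came last. Binding signal is each hexamer's read frequency for a factor divided by its frequency for the tag-only sample.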

For the next assay, the target named is T2, ELK1 (Homo sapiens, UniProt P19419 1-428).
T2 sequence: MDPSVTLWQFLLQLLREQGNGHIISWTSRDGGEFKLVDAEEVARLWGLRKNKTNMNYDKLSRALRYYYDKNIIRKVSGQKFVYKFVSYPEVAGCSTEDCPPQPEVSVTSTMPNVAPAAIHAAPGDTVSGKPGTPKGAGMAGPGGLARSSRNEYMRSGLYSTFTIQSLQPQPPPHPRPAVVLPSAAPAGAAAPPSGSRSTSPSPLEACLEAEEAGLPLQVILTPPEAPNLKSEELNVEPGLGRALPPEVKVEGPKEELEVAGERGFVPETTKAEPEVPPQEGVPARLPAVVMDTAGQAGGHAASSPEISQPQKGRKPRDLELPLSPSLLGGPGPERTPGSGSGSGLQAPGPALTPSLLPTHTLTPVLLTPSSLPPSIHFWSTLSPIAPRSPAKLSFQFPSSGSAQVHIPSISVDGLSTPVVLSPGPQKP
The conditions noted are these: protein: recombinant; tags: N-terminal GST; dsDNA, one strand shown. In a few lines: as §1

For a further assay, the target named is T3, GABPA (Homo sapiens, UniProt Q06546 1-454).
T3 sequence: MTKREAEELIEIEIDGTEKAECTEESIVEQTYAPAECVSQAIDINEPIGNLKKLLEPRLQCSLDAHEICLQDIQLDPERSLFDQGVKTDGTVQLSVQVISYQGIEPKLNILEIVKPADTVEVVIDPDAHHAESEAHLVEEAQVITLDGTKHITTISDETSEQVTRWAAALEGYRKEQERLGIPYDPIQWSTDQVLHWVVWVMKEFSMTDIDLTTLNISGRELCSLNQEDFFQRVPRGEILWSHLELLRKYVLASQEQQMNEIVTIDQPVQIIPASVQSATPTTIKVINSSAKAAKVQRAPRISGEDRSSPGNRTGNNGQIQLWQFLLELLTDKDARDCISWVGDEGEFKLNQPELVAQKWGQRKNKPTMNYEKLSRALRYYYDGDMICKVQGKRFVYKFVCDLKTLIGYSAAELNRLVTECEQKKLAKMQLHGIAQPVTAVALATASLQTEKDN
The conditions noted are these: protein: recombinant; tags: N-terminal GST; dsDNA, one strand shown. In a few lines: as §1

The target of the next assay is T4, ERG (Homo sapiens, UniProt P11308 1-479).
T4 sequence: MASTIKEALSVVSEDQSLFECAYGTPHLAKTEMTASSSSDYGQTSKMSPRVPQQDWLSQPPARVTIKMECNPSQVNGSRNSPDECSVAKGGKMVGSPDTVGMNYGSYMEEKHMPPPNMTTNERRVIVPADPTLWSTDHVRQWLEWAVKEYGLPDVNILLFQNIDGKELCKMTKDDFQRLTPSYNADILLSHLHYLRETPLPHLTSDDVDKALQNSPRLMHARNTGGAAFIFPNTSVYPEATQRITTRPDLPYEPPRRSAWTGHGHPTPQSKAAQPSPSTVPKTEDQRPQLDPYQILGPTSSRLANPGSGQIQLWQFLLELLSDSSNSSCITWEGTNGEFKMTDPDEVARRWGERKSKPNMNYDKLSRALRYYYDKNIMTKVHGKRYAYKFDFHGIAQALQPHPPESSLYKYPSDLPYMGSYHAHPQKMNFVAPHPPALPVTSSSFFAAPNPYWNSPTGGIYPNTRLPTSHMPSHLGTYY
The conditions noted are these: protein: recombinant; tags: N-terminal GST; dsDNA, one strand shown. In a few lines:
as §1

The target of the next assay is ELF1 (Homo sapiens, UniProt P32519 1-619). The conditions noted are these: protein: recombinant; tags: N-terminal GST; dsDNA, one strand shown. The procedure, abridged:
as §1

The next assay deals with T5, EHF (Homo sapiens, UniProt Q9NZC4 1-300).
T5 sequence: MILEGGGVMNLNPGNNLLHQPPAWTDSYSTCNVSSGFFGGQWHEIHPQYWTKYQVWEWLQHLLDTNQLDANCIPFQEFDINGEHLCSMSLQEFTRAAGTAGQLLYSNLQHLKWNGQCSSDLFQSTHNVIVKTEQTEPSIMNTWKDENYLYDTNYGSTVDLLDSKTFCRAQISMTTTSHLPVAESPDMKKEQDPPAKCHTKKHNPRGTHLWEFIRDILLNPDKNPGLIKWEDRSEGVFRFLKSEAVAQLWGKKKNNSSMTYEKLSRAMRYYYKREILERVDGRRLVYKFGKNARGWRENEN
The conditions noted are these: protein: recombinant; tags: N-terminal GST; dsDNA, one strand shown. In a few lines:
as §1

Another assay deals with SPI1 (Homo sapiens, UniProt P17947 1-270). The conditions noted are these: protein: recombinant; tags: N-terminal GST; dsDNA, one strand shown. The procedure, abridged: as §1
In another assay the target is SPIB (Homo sapiens, UniProt Q01892 1-262). The conditions noted are these: protein: recombinant; tags: N-terminal GST; dsDNA, one strand shown. In a few lines:
as §1

For another assay, the target named is T6, ELK3 (Homo sapiens, UniProt P41970 1-407).
T6 sequence: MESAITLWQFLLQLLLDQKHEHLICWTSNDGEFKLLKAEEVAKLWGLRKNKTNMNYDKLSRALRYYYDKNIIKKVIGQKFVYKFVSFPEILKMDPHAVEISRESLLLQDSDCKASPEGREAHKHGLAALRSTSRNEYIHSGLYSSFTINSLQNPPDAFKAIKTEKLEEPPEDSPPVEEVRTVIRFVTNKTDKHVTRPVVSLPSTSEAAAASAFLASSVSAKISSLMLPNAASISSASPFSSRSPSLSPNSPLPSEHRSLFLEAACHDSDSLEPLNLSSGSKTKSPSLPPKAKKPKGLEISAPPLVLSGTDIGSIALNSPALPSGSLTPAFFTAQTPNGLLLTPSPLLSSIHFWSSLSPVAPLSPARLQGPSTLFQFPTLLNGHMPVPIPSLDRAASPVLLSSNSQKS
The conditions noted are these: protein: recombinant; tags: N-terminal GST; dsDNA, one strand shown. The procedure, abridged: as §1

The target in another assay is T7, FEV (Homo sapiens, UniProt Q99581 1-238).
T7 sequence: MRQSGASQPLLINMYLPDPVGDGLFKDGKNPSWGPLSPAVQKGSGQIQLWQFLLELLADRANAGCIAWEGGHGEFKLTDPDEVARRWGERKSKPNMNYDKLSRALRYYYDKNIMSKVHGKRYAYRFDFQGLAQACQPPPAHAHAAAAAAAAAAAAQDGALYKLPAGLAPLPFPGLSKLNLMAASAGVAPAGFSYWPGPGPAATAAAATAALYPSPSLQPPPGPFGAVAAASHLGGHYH
The conditions noted are these: protein: recombinant; tags: N-terminal GST; dsDNA, one strand shown. The procedure, abridged: as §1

The target in the next assay is ETV5 (Homo sapiens, UniProt P41161 1-510). The conditions noted are these: protein: recombinant; tags: N-terminal GST; dsDNA, one strand shown. The procedure, abridged: as §1
ETV5, sequence (P41161 whole entry): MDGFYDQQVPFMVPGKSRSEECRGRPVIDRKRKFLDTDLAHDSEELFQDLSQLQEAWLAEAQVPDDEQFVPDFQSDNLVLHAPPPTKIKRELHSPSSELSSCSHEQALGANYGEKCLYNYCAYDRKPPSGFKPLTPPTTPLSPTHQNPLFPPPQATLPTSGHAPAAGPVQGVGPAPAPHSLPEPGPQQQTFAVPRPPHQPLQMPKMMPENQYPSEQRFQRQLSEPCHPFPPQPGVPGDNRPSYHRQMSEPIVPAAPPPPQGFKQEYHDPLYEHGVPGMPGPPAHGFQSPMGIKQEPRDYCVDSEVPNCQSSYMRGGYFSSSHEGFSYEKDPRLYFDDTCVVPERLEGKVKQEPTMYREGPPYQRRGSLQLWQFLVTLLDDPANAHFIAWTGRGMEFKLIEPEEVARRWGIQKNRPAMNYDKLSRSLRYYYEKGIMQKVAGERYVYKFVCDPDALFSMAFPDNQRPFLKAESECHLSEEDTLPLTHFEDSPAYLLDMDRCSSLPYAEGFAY
The next assay concerns the target HSF1 (Homo sapiens, UniProt Q00613 1-529). The conditions noted are these: protein: recombinant; tags: N-terminal GST; chain copies: 3; dsDNA, one strand shown. In a few lines: as §1
The target in a further assay is T8, SPIC (Homo sapiens, UniProt Q8N5J4 1-248).
T8 sequence: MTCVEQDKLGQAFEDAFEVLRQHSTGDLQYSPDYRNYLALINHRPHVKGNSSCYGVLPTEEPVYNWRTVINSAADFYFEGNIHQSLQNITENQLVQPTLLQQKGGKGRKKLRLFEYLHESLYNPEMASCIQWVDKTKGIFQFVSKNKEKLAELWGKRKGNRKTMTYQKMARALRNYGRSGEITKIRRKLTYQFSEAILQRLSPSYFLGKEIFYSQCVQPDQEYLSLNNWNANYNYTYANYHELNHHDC
The conditions noted are these: protein: recombinant; tags: N-terminal GST; dsDNA, one strand shown. The procedure, abridged: as §1

In a further assay the target is ELF4 (Homo sapiens, UniProt Q99607 1-663). The conditions noted are these: protein: recombinant; tags: N-terminal GST; dsDNA, one strand shown. In a few lines: as §1
ELF4, sequence (Q99607 whole entry): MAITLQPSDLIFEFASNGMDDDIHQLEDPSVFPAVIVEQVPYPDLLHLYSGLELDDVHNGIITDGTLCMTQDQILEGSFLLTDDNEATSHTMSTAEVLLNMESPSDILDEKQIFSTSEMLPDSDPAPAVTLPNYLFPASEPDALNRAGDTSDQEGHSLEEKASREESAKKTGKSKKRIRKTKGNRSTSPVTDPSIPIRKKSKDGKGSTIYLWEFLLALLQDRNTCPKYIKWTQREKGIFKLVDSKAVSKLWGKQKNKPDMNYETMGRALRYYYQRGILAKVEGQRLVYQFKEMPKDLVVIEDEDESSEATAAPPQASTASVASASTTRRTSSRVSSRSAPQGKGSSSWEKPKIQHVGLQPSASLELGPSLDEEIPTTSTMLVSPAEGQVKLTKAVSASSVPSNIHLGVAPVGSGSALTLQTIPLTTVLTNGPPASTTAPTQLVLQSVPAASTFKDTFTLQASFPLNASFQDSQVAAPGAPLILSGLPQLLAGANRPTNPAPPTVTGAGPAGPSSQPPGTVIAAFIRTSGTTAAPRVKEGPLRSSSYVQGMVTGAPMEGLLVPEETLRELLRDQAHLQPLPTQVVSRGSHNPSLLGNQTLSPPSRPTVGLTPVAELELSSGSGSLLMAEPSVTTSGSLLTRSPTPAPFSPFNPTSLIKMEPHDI
The next assay deals with T9, ETV2 (Homo sapiens, UniProt O00321 1-342).
T9 sequence: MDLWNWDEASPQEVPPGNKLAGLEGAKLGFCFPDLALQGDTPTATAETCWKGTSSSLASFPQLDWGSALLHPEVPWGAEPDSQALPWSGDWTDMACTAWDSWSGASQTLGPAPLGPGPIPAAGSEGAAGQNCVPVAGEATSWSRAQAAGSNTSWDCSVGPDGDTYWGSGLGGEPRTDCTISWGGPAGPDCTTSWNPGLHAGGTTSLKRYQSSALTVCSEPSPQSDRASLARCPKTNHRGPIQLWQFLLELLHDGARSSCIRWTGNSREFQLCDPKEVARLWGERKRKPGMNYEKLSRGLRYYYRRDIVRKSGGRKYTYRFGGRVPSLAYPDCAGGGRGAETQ
The conditions noted are these: protein: recombinant; tags: N-terminal GST; dsDNA, one strand shown. In a few lines: as §1

Another assay concerns the target T10, ELF3 (Homo sapiens, UniProt P78545 1-371).
T10 sequence: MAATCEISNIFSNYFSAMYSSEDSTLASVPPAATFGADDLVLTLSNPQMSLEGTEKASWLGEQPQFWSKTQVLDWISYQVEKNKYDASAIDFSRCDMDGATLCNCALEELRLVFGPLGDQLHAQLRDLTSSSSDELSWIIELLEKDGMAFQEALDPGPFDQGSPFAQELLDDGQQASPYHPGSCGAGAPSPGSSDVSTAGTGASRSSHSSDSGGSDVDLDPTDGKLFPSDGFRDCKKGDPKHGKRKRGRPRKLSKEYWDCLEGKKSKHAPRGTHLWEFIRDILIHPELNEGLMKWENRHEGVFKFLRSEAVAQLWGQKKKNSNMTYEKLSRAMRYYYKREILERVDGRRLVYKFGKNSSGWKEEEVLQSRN
The conditions noted are these: protein: recombinant; tags: N-terminal GST; dsDNA, one strand shown. In a few lines:
as §1

The next assay has as its target ETV1 (Homo sapiens, UniProt P50549 1-477). The conditions noted are these: protein: recombinant; tags: N-terminal GST; dsDNA, one strand shown. The procedure, abridged: as §1

ETV1, sequence (P50549 whole entry): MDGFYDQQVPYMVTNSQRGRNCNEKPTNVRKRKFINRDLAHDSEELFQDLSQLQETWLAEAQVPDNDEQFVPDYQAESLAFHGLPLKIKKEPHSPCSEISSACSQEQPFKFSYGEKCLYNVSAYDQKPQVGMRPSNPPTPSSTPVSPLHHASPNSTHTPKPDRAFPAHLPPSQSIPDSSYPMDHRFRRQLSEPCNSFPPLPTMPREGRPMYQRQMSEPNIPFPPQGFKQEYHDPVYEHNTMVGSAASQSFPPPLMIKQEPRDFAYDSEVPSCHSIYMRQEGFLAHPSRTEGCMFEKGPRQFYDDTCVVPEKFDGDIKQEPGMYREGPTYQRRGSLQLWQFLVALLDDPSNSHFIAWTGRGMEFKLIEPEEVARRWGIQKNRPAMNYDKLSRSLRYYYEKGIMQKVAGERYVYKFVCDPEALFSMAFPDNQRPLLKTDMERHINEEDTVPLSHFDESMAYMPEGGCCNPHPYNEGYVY
SPIB, sequence (Q01892 whole entry): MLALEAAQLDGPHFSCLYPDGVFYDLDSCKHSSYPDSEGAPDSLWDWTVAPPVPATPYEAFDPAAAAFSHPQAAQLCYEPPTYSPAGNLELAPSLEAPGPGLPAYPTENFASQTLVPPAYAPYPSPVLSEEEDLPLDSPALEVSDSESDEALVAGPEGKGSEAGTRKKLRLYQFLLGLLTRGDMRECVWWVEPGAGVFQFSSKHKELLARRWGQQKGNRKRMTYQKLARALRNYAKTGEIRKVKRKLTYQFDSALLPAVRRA
ELF1, sequence (P32519 whole entry): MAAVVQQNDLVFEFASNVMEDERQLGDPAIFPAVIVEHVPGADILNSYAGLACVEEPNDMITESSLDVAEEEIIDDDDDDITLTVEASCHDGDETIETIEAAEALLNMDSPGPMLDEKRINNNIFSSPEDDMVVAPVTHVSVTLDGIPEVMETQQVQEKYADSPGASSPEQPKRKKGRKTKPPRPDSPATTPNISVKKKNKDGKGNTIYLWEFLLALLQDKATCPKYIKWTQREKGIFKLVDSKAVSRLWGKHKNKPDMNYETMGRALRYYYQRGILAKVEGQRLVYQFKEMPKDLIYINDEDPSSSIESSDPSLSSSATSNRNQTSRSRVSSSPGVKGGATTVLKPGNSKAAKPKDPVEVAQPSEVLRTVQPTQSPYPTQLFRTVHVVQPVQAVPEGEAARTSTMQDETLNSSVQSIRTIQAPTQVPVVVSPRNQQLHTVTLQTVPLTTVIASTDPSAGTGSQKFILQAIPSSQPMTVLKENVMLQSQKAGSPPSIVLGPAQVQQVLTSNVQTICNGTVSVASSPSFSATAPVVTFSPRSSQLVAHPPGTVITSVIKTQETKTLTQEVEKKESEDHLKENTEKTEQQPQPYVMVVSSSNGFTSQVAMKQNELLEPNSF
HSF1, sequence (Q00613 whole entry): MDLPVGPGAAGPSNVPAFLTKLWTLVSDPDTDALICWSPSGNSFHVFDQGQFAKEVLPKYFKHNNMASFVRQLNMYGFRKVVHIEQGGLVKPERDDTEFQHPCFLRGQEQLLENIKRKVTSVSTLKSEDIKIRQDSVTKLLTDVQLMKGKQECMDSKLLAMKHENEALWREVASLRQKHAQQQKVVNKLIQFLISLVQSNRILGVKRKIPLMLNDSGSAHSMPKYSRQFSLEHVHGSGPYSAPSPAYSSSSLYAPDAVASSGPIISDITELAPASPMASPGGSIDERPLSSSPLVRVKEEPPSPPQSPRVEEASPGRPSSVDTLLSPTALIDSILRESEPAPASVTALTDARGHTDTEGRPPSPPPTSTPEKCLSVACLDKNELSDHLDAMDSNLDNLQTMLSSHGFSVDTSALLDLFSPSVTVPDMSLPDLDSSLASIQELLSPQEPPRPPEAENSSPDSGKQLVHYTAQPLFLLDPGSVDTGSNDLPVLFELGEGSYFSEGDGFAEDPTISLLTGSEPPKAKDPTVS

Take AAACGA: the binding signal with FLI1 is 1.07 fold enrichment (6-mer frequency, TF over GST control); with ELK1 it was 1.14 fold enrichment (6-mer frequency, TF over GST control); with GABPA, 1.17 fold enrichment (6-mer frequency, TF over GST control); with ERG, 1.11 fold enrichment (6-mer frequency, TF over GST control); with ELF1, 1.08 fold enrichment (6-mer frequency, TF over GST control); in the assay with EHF it was 1.04 fold enrichment (6-mer frequency, TF over GST control). Besides, the binding signal was 1.1 fold enrichment (6-mer frequency, TF over GST control) with SPI1; 1 fold enrichment (6-mer frequency, TF over GST control) in the assay with SPIB; 1.14 fold enrichment (6-mer frequency, TF over GST control) with ELK3; 1.09 fold enrichment (6-mer frequency, TF over GST control) with FEV; 1.1 fold enrichment (6-mer frequency, TF over GST control) with ETV5; 1.09 fold enrichment (6-mer frequency, TF over GST control) with HSF1. In addition, the binding signal with SPIC was 1.02 fold enrichment (6-mer frequency, TF over GST control); with ELF4, 1.08 fold enrichment (6-mer frequency, TF over GST control); with ETV2, 1.1 fold enrichment (6-mer frequency, TF over GST control); with ELF3, 1.11 fold enrichment (6-mer frequency, TF over GST control); in the assay with ETV1 it was 1.03 fold enrichment (6-mer frequency, TF over GST control).
